Shown is part of a subset that was picked to be rich in hits.
CHX counter: counter-screen hit for Shiga toxin inhibitors, cycloheximide. cell reporter, cycloheximide protein synthesis inhibition counterscreen. max response, %. hit rate 12% among 300,000. AID 2314; in the data active = max response mostly above about 13%, no sharp cut-off; inactive = mostly below about 14%; note: read at 38.3 µM for the half of the compounds with a filed dose; 0% is about no effect
Shiga toxin inh: blocks Shiga toxin action in Vero cells | Vero cells, Shiga toxin protein synthesis inhibition reporter | inhibition, % at 38.7 µM | hit rate 9.2% among 290,000; in the data active = inhibition mostly above about 28%, no sharp cut-off; inactive = mostly below about 43%; note: 0% is about no effect
Tb PYK inh: inhibitors of Trypanosoma brucei pyruvate kinase; hit rate 0.12% among 410,000; TbPYK enzyme, Kinase-Glo Plus ATP luminescence, 45 min; AID 624173; Q57TT1; Potency, µM (series often up to 76.8 µM), inactives show at the top dose activity, negative = inhibition, hits mostly inhibitors; note: potency is the fitted concentration of half-maximal effect; % is set by controls: 0 for no effect and ±100 for the full control effect; nearly all actives have a fitted effect of over 50% in size
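Enzyme and substrate buffer are dispensed first and compound is pin-transferred. ADP at 130 uM final then starts the reaction, which runs 45 min at room temperature. Detection reagent is added for 10 min before luminescence is imaged.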
FBPA Giardia inh: inhibitors of Giardia lamblia fructose-1,6-bisphosphate aldolase | purified Giardia FBPA | Potency, µM (series often up to 59.6 µM), for inactives: at the highest dose activity, negative = inhibition, usual class: inhibitors | hit rate 0.71% among 290,000 | AID 2451; note: potency is the fitted concentration of half-maximal effect; % is set by controls: 0 for no effect and ±100 for the full control effect; nearly all actives have a fitted effect of over 55% in size
Target sequence (A8B2U2 whole entry, looked up): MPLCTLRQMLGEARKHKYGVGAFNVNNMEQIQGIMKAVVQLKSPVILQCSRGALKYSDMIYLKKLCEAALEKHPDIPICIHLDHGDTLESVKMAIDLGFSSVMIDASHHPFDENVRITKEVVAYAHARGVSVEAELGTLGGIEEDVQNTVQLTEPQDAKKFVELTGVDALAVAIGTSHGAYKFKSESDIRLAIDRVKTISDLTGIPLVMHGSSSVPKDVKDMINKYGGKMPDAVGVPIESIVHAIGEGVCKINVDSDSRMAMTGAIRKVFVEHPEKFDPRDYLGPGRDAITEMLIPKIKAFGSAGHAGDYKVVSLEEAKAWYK
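40 nM FBPA preincubated 10 min at RT with compound (up to 57.5 uM final), then substrate plus GAPDH/TPI/NAD/arsenate coupling and diaphorase/resazurin added. Fluorescence read after 20 min at RT, 525/598 nm.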
RE007 growth inh: less growth of the S. pombe RE007 Vpr strain; hit rate 0.21% among 360,000; S. pombe RE007 Vpr strain, BacTiter-Glo ATP luminescence, 24 h; Potency, µM (series often up to 92.2 µM), for inactives: at the top dose activity change, negative = less growth, hits mostly inhibitors; active = well fitted falling curve with a large enough effect; inconclusive = small, poorly fitted or top-dose-only effect; inactive = no such curve, though single readings can be large or run the other way; note: potency is the fitted concentration of half-maximal effect; % is set by controls: 0 for no effect and ±100 for the full control effect; nearly all actives have a fitted effect of over 50% in size
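Fission yeast RE007 carrying one integrated HIV-1 vpr copy, seeded at OD 0.01 in PMG+AL medium with 23 nL pinned compound. Grown 24 h at 30 degrees; viability read by BacTiter-Glo luminescence after 5 min.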
LmPK inhibitor: inhibitors of Leishmania mexicana pyruvate kinase | Potency, µM (series often up to 57.5 µM), for inactives: at the highest dose activity change, negative = inhibition, most hits filed as inhibitors | hit rate 0.37% among 290,000 | Q27686 | purified LmPK, Kinase-Glo ATP luminescence, 1 h | AID 1721; note: potency is the fitted concentration of half-maximal effect; % is set by controls: 0 for no effect and ±100 for the full control effect
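Screened at intermediate enzyme activity to detect both inhibitors and activators: LmPK at 0.1 nM, with a 0.5 nM enzyme column as activation reference. PEP 0.5 mM, ADP 0.1 mM; ATP detected by luminescence after 1 h.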
* = called active by the depositor; [ ] = remark or other dose. Unless noted, calls come from the whole dose curve; as a rule, active = well fitted curve in the direction sought with a large enough effect; inconclusive = small, poorly fitted or top-dose-only effect, or another doubt; inactive = no such curve, though single readings can be large; an effect the other way counts as inactive or inconclusive.

CCc1ccc(-c2nn(CC(=O)NCc3ccccc3)c3c2cnc2ccc(F)cc23)cc1 was read as Tb PYK inh 1.0%.
For Cc1ccc(-n2c(SCC(=O)NCc3ccco3)nc3c(sc4ccccc43)c2=O)cc1 the results were CHX counter 53.2*, Shiga toxin inh 119.0*, Tb PYK inh -0.7%, FBPA Giardia inh -3.0%, RE007 growth inh -7.5% and LmPK inhibitor 3.0%.
`COc1ccccc1CNC(=O)/C=C/c1ccc(S(=O)(=O)NCc2ccco2)cc1` gave CHX counter 19.5*, Shiga toxin inh active, Tb PYK inh -5.5%, FBPA Giardia inh -0.5%, RE007 growth inh 13.9% and LmPK inhibitor -4.5%.
Screening Cn1ncc(Cl)c1C(=O)Nc1ccc2c(c1)CCC2 returned CHX counter 43.7*, Shiga toxin inh 76.6*, Tb PYK inh -5.2%, FBPA Giardia inh 2.4%, RE007 growth inh -11.1% and LmPK inhibitor -6.9%.
`COC(=O)CNC(=O)COC(=O)/C=C/c1ccc2ccccc2n1` gave CHX counter 20.2*, Shiga toxin inh 32.1*, Tb PYK inh 2.8%, FBPA Giardia inh -2.4%, RE007 growth inh -12.7% and LmPK inhibitor -3.5%.
Screening COc1ccc(CCNC2=NCCS2)cc1OC returned CHX counter 41.1*, Shiga toxin inh 31.8*, Tb PYK inh 3.4%, FBPA Giardia inh -6.3%, RE007 growth inh -22.3% and LmPK inhibitor -13.3%.
`CC1CCN(CCCNC(=O)c2ccc3c(Cl)c4c(nc3c2)CCCC4)CC1` gave CHX counter -0.8, Shiga toxin inh -6.8, Tb PYK inh -4.9%, FBPA Giardia inh 6.6%, RE007 growth inh -18.4% and LmPK inhibitor 4.0%.
For N#C/C(=C\c1cccs1)C(=O)NCC1CCCO1 (configuration not stated) the results were CHX counter 25.0*, Shiga toxin inh 80.3*, Tb PYK inh -0.9%, FBPA Giardia inh 0.2%, RE007 growth inh 10.5% and LmPK inhibitor -6.1%.
Screening COc1ccc(/C=C/C(=O)NC(=S)Nc2ccccc2)cc1OC returned CHX counter 5.1, Shiga toxin inh 18.1, Tb PYK inh -1.1%, FBPA Giardia inh -9.7%, RE007 growth inh 0.7% and LmPK inhibitor -1.2%.
`COC(=O)c1sccc1OCc1cccc(OC)c1` gave CHX counter 20.3, Shiga toxin inh 37.8, Tb PYK inh -1.8%, FBPA Giardia inh 0.5%, RE007 growth inh -17.6% and LmPK inhibitor 11.3%.
`Cn1ccsc1=NC(=O)c1ccc(S(C)(=O)=O)c([N+](=O)[O-])c1` gave CHX counter 42.8*, Shiga toxin inh 36.3*, Tb PYK inh 3.9%, RE007 growth inh 2.7% and LmPK inhibitor 0.1%.
`CCn1cc(C(=O)N2CCN(c3cc(C)ccc3C)CC2)c(=O)c2cc(S(=O)(=O)N3CCCCC3)ccc21` gave Tb PYK inh 1.8%.
For Cc1cc2cc(CNC(=O)NC3CCCCC3)ccc2[nH]1 the results were CHX counter 17.9*, Shiga toxin inh 39.7*, Tb PYK inh 0.1%, FBPA Giardia inh -9.0%, RE007 growth inh -4.9% and LmPK inhibitor 6.5%.
Screening Cc1ccsc1/C=N/Nc1nc2ccccc2[nH]1 returned CHX counter 43.5*, Shiga toxin inh active, Tb PYK inh -22.1%, FBPA Giardia inh 1.9%, RE007 growth inh -7.9% and LmPK inhibitor 14.1µM*.
Screening COc1ccc(CCNc2ncnc3cc(OC)c(OC)cc23)cc1OC returned CHX counter -1.7, Shiga toxin inh -13.1, Tb PYK inh 1.9%, FBPA Giardia inh 0.7%, RE007 growth inh 10.1% and LmPK inhibitor 4.1%.
For CC(=O)N1CCN(C(=O)c2ccco2)CC1 the results were CHX counter 3.1, Shiga toxin inh -1.7, Tb PYK inh 2.1%, FBPA Giardia inh -3.6%, RE007 growth inh -4.0% and LmPK inhibitor 0.0%.
For c1ccc(-c2ccccc2OCCCN2CCOCC2)cc1 the results were CHX counter 27.7*, Shiga toxin inh 20.7, Tb PYK inh -7.9%, FBPA Giardia inh 13.1%, RE007 growth inh 2.2% and LmPK inhibitor 1.2%.
Screening COc1ccc(N2CCN(C(=O)CCS(=O)(=O)c3ccc4c(c3)NC(=O)C(C)S4)CC2)cc1 (configuration not stated) returned CHX counter -4.1, Shiga toxin inh -7.7, Tb PYK inh -11.8%, FBPA Giardia inh -9.1%, RE007 growth inh 0.4% and LmPK inhibitor -1.7%.
`O=C(c1noc2c1CCCC2)N1CCN(C(c2ccccc2)c2ccccc2)CC1` gave CHX counter -2.7, Shiga toxin inh 13.3, FBPA Giardia inh 6.8% and LmPK inhibitor -0.6%.
For CCOc1ccc(N(CC(=O)NCc2ccc(F)cc2)C(=O)CCC(=O)Nc2nccs2)cc1 the results were CHX counter -1.7, Shiga toxin inh -13.4, Tb PYK inh 0.0%, FBPA Giardia inh -10.1%, RE007 growth inh -2.8% and LmPK inhibitor 6.5%.
`N/C(=N\N=C\c1ccc([N+](=O)[O-])cc1)c1nonc1N` gave CHX counter 51.1*, Shiga toxin inh 91.4*, Tb PYK inh 1.2%, FBPA Giardia inh 4.2%, RE007 growth inh 13.5% and LmPK inhibitor -6.1%.
CC(=O)Nc1cccc(C(=O)Nc2cc(C(F)(F)F)ccc2-n2cncn2)c1 was read as Tb PYK inh -0.3% and RE007 growth inh -5.3%.
Screening CCN(CC)C(=O)c1[nH]cnc1C(=O)Nc1ccc(Cl)cc1 returned Tb PYK inh -1.9% and RE007 growth inh -15.0%.
`N#C/C(=C\c1c[nH]c2ccccc12)C(=O)NCC1CCCO1` (configuration not stated) gave CHX counter 30.6*, Shiga toxin inh 53.7*, Tb PYK inh -2.7%, FBPA Giardia inh -0.9%, RE007 growth inh -2.0% and LmPK inhibitor -9.8%.
For CCC1CCC(NC(=O)Nc2cccc(OC)c2)CC1 (configuration not stated) the results were CHX counter 51.8*, Shiga toxin inh 64.4*, Tb PYK inh 3.1%, FBPA Giardia inh 0.3%, RE007 growth inh 2.5% and LmPK inhibitor 4.4%.
For O=C(CNC(=S)NC(=O)c1cccc([N+](=O)[O-])c1)c1ccccc1 the results were CHX counter 4.4, Shiga toxin inh -4.9, Tb PYK inh -1.1%, FBPA Giardia inh 0.3%, RE007 growth inh 2.8% and LmPK inhibitor 3.4%.
Cc1ccc(S(=O)(=O)N2CCN(C(=O)C3CCN(c4ncnc5sc(C)c(C)c45)CC3)CC2)c(C)c1 was read as Tb PYK inh 1.0% and RE007 growth inh 1.9%.
For Cc1cc(C)cc(NC(=O)c2cc(Cl)sc2Cl)c1 the results were CHX counter 29.7*, Shiga toxin inh 22.8, Tb PYK inh -1.8%, FBPA Giardia inh -1.2%, RE007 growth inh -5.9% and LmPK inhibitor 0.2%.
`CC(C)COC(=O)Cn1nnc2sc(-c3ccccc3)cc2c1=O` gave Tb PYK inh -2.0%.
`Cc1nn(CC(=O)Nc2ccccc2C(F)(F)F)c(=O)c2cccn12` gave CHX counter -2.4, Shiga toxin inh 9.3, Tb PYK inh 0.0%, FBPA Giardia inh -3.7%, RE007 growth inh -12.1% and LmPK inhibitor 0.3%.
`Cc1c(C(=O)Nc2cccc([N+](=O)[O-])c2)cnn1-c1ccccc1` gave CHX counter 47.0*, Shiga toxin inh 113.5*, Tb PYK inh -14.9%, FBPA Giardia inh -20.7%, RE007 growth inh 3.0% and LmPK inhibitor 0.9%.
